Source: PubChem BioAssay (NCATS)
Records with an inconclusive call do not appear. Unmarked numbers belong to inactive results. Activity calls are given as the source filed them. Calls come from the whole dose curve; as a rule, active = well fitted cell-killing curve with a large enough effect; inconclusive = small, poorly fitted or top-dose-only effect; inactive = flat fitted curve, though single readings scatter. Peptide text beside a SMILES is read from it.

Assay: Cell Viability - LYMP2-014 (AID 983); note: nearly all actives have a fitted effect of over 50% in size;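 for activity change, negative = cytotoxicity: plate controls were DMSO only for no effect and 92 µM tetraoctylammonium bromide for full effect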
Conditions: LYMP2-014 lymphoblastoid cells, viability qHTS; series mostly up to 92.2 µM; activity change, negative = cytotoxicity: at the top concentration
Excerpt: NIH Chemical Genomics Center [NCGC]
NIH Molecular Libraries Screening Centers Network [MLSCN]
National Institutes of Environmental Health Sciences [NIEHS]
National Toxicology Program [NTP]
We have developed a 1536-well cell-based assay for quantitative high throughput screening (qHTS) against a number of cell lines to determine in vitro cytotoxicity of small molecules. This particular assay uses a human lymphoblastoid cell line (LYMP2-014) purchased from Coriell Institute for Medical Research.
NCGC Assay Protocol Summary:
The CellTiter-Glo luminescent cell viability assay (Promega) is a homogeneous method to measure the number of viable cells in culture. The end point readout of this assay is based on quantitation of intracellular ATP, an indicator of metabolic activity, using the luciferase reaction. Luciferase catalyzes the oxidation of beetle Luciferin to oxyluciferin and light in the presence of ATP. The luminescent signal is proportional to amount of ATP present.
Using the CellTiter-Glo luminescent cell viability assay, the amount of cellular ATP was measured in the lymphoblastoid cell line with complete culture medium following compound treatment for 24 hours. The assay was performed in opaque white Kalypsys 1536-well plates. In the screen, tetraoctylammonium bromide was used as positive control. Library compounds were measured for their ability to cause acute toxicity in the cell line, as reflected by a decrease in intracellular ATP levels, in a concentration-dependent manner. […] AC50 values were determined from concentration-response data modeled with the standard Hill equation.
qHTS protocol for CellTiter Glo lymphoblastoid cellular assay
[Step] [Parameter] [Value] [Description]
1. Reagent; 5 uL; 2500 lymphoblastoid cells/well
2. Time; 5 hr; 37 C incubation
4. Controls; 23 nL; Tetraoctylammonium bromide 6.4pM to 92 uM
5. Time; 24 hr; 37 C incubation
6. Reagent; 5 uL; CellTiter Glo reagent
7. Time; 30 min; Room Temperature
8. Detection; Luminescence; Viewlux plate reader
Keywords: cell viability, cytotoxicity, lymphoblastoid cell line, luminescence, NTPHTS, NTPHTS_NCGC, NIEHS, DSSTox, MLSMR, MLSCN, NIH Roadmap, qHTS, NCGC
Potency is the fitted concentration of half-maximal effect.

Row | SMILES | activity change, negative = cytotoxicity [%] | Potency
1 | CCCc1cc(=O)[nH]c(=S)[nH]1 | -7.96 | –
2 | c1ccc2[nH]c(-c3cscn3)nc2c1 | -9.47 | –
3 | CS(=O)(=O)OCCCCOS(C)(=O)=O | – | inactive
4 | COC(=O)[C@H](Cc1ccccc1)NC(=O)[C@@H](N)CC(=O)O (H-Asp-Phe-OMe) | -10.3 | –
5 | Cc1ccc(C)c(OCCCC(C)(C)C(=O)O)c1 | -2.91 | –
6 | CCCCC(CC)COC(=O)C(C#N)=C(c1ccccc1)c1ccccc1 (configuration not stated) | -18.5 | –
7 | CC(=O)Nc1ccc(O)cc1 | -12.9 | –
8 | CN(C)c1ccc2nc3ccc(=[N+](C)C)cc-3sc2c1 | – | 3.98 µM (active)
9 | CCc1nc(N)nc(N)c1-c1ccc(Cl)cc1 | -23 | –
10 | Nc1ccc(S(N)(=O)=O)cc1 | -4.34 | –
11 | COc1c2occc2cc2ccc(=O)oc12 | -10.3 | –
12 | NS(=O)(=O)c1cc(C(=O)O)c(NCc2ccco2)cc1Cl | -0.164 | –
